# Test results published in PMC5540273 (PLoS ONE, 2017).
# Tested on: EIF2AK1
# Conditions: concentration: 1 μM, replicates: in singlicate; n = 1
# 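Note: KINOMEscan kinase panel screen.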
row,SMILES,%Inh [%]
1,COc1cc2c(cc1OC[C@@H](O)CO)ncc1c3ccc(C#N)cc3[nH]c21,0
2,COc1ccc(Nc2ncc(C#N)c(Nc3ccccc3C(N)=O)n2)cc1N1CCN(C)CC1.Cl [GSK1558669],48
3,Cc1cccc(-c2nc(-c3ccc(S(C)(=O)=O)cc3)sc2-c2ccncc2)c1,1
4,COc1cc(Nc2nccc(N3CCC(NC(=O)c4cccc(NC(C)=O)c4)C3)n2)cc(OC)c1OC (stereo not shown) [GSK1379754],0
5,Cc1ccc(NC(=O)c2ccnc(N3CCN(C)CC3)c2)cc1-c1ccc(C(=O)NCC2CC2)cc1 [GW775604],0
6,CSc1ccc(-c2cc3ncnc(SCC(=O)O)c3s2)cc1,12
7,c1ccc(-c2cc(-c3c[nH]nc3-c3ccccn3)ccn2)cc1 [GW576604],0
8,O=C(Nc1n[nH]c2cc(-c3cccc(F)c3)ccc12)C1CC1 [SB-735464],0
9,Cc1c(Cn2c(C)nn3c(=O)cc(N4CCOC(C)C4)nc23)cccc1C(F)(F)F (stereo not shown) [GSK2344444],0
10,Cc1nnc(-c2ccc3ncc(-c4ccc(S(C)=O)cc4)n3c2)o1 (stereo not shown),6
11,CN(C(=O)c1ccc(-c2cc(-c3c[nH]nc3-c3ccccn3)ccn2)cc1)C1CCOCC1 [GW810083],0
12,Fc1ccc(-c2ncn(CCCN3CCOCC3)c2-c2ccccn2)cc1 [SB-211742],0
13,COc1cc2c(cc1OCCN1CCN(C)CC1)ncc1c3ccc(C#N)cc3[nH]c21,0
